Most compounds without a hit are left out; they make up all but 2.4% or so of the library.
NOD2-RIPK2 inh – NOD2-RIPK2 binding disruptors in cells, primary screen, fluorescence, CHO cells, BLA complementation; 360,000 tested, 0.38% active; CCF4 ratio; inhibition, % at 4.98 µM; in the data active = inhibition above about 21%
TLR4 MyD88 comp – inhibitors of TLR4-MyD88 association in cells, primary screen, cell-based, HeLa CL3-4, BLA complementation, FRET ratio | inhibition, % at 8.4 µM | Toll-like receptor 4 (Homo sapiens) + Myeloid differentiation primary response protein … | HeLa CL3-4 TLR4/MyD88 BLA complementation | 200,000 tested, 0.18% active | AID 861, 2007; in the data active = inhibition above about 25%
TLR9-MyD88 block – inhibitors of TLR9-MyD88 association in cells, primary screen, cell-based, CHO, BLA complementation, fluorescence; CCF4 FRET ratio; inhibition, % at 4.98 µM; 340,000 tested, 0.21% active;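 active = inhibition above the mean over all tested compounds plus 3 SD, cut at about 21% in these data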
HSF1 inh – HSF1 inhibitors in luciferase reporter cells, primary screen, cell-based, NIH3T3, luminescence; NIH3T3-HGL HSE-luciferase, MG132-induced, luminescence 8 h; stronger effect = lower value; activity change, negative = inhibition, % at 7.5 µM (by protocol); 300,000 tested, 0.77% active;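 active = more than half of replicate wells show activity change below -50%, luminescence cut by over half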;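 also: luciferase reports HSF-1 transcriptional activity via heat shock element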
HSF-1 act – HSF-1 activators, primary screen, NIH3T3-HGL cells, MG132 stress, luminescence, single point. NIH3T3-HGL HSF-1 luciferase reporter, 8 h; 100% = twice DMSO control signal. activation, % at 9 µM. 300,000 tested, 1.7% active;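 active = mean replicate activation of at least 50% with a set share of replicates each reaching 50%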
Large screens that a line does not name were inactive.

COc1ccc(CNC(=O)c2sc(=S)n(-c3ccccc3)c2N)cc1	HSF1 inh -67.4 (no result: TLR4 MyD88 comp)
Cc1cccc(C)c1NCc1nnc(SCC(=O)Nc2nc(-c3ccccc3)cs2)n1-c1ccccc1	HSF-1 act 60
CC1=CC=CC2=NC(=O)CC(C)(C(=O)N(CC(=O)NC3CCCC3)c3ccc(F)cc3)N12 (stereo not drawn)	none (no result: TLR4 MyD88 comp)
C#CCN1C(=O)S/C(=C/c2cc(C)n(CC)c2C)C1=O	HSF-1 act 58
O=C1NC(c2ccncc2)Nc2ccccc21 (stereo not drawn)	none
COc1cccc2cc(C(=O)NCc3ccco3)c(=Nc3ccc(C(=O)O)cc3)oc12	HSF1 inh -63.2
CCOc1ccc(NCc2nnc(SCC(=O)Nc3nc(-c4ccccc4)cs3)n2-c2ccccc2)cc1	HSF1 inh -67
O/C(=C\c1nc2ccccc2[nH]1)c1cccs1	HSF-1 act 60 (no result: TLR4 MyD88 comp)
O=c1c2cc(N3CCOCC3)ccc2[nH]c(=S)n1Cc1ccc(Cl)cc1	HSF-1 act 55.6
Cc1cccc(NC(=O)c2cccc(NC(=O)Cc3cccs3)c2)c1	none
CC(C)Cn1cnc2c(SCCc3ccccc3)nc(N)nc21	none (no result: TLR4 MyD88 comp, HSF1 inh, HSF-1 act)
CCCCn1c(NC(=O)c2ccco2)c(S(=O)(=O)c2ccc(C)cc2)c2nc3ccccc3nc21	HSF-1 act 137
COc1cc(NC(=O)C(C)N2CCN(C(=O)C3CC3)CC2)cc(OC)c1 (stereo not drawn)	none (no result: TLR4 MyD88 comp, HSF1 inh, HSF-1 act)
CC(=O)NC(c1ccc(F)c(F)c1)c1nc(-c2cnc3ccccc3c2)cs1 (stereo not drawn)	none (no result: TLR4 MyD88 comp, TLR9-MyD88 block, HSF1 inh, HSF-1 act)
CCOc1ccc(NC(=O)Nc2cccc(C(=O)O)c2)cc1	HSF1 inh -72
Cc1ccc(S(=O)(=O)c2c(N)n(CCC(C)C)c3nc4ccccc4nc23)cc1	HSF-1 act 109
COc1ccc(NC(=O)C2CCCN(S(=O)(=O)c3cccs3)C2)cc1OC (stereo not drawn)	none
NNC(=O)c1nn(-c2ccc(Cl)cc2)cc1O	HSF1 inh -70.2 (no result: TLR4 MyD88 comp)
COc1ccc(NC(=O)n2ncc3c(C)cccc32)cc1	HSF-1 act 60 (no result: TLR4 MyD88 comp)
COc1ccc(N=C(NN)c2ccc3ccccc3n2)cc1	HSF1 inh -61
CCN(CC)CCOC(=O)c1ccc(NC(=O)CCCN2C(=O)/C(=C/c3cccs3)SC2=S)cc1	none (no result: TLR4 MyD88 comp)
Cc1ccc(-n2cc(CN3CCN(Cc4nccn4C)CC3)c(-c3cccc(C)c3)n2)cc1	HSF-1 act 51
Cc1cc(NC(=O)c2ccco2)sc1C	none (no result: TLR4 MyD88 comp, HSF1 inh, HSF-1 act)
O=C(O)c1cc(OCc2ccccc2)cc(OCc2ccccc2)c1	none (no result: TLR4 MyD88 comp)
Cc1cccc(N(CC(=O)Nc2ccccc2-c2ccccc2)S(=O)(=O)c2ccccc2)c1C	HSF-1 act 53
BrC(=C\c1ccccc1)/C=N/Nc1nc(N2CCOCC2)nc(N2CCOCC2)n1	none
CC(Nc1ncnc2sccc12)c1ccccc1 (stereo not drawn)	HSF1 inh -81 (no result: TLR4 MyD88 comp)
Cc1cccc(OCC(=O)Nc2cc(C)ccc2O)c1	HSF-1 act 181
CC(Oc1ccc(Cl)cc1)/C(N)=N/O (stereo not drawn)	none
Cc1noc(C)c1COc1ccccc1C(=O)NCCc1ccc(F)cc1	none (no result: TLR4 MyD88 comp, HSF1 inh, HSF-1 act)
BrC(/C=C\c1ccccc1)=N/Nc1nc(N2CCOCC2)nc(N2CCOCC2)n1	HSF-1 act 176.0
O=C(CCCCCn1c(=S)[nH]c2ccc(N3CCOCC3)cc2c1=O)NCc1ccc(Cl)cc1	none
CCC(C)[C@H](NC(=O)NCc1cccc(OC)c1)C(=O)O (stereo partly drawn)	HSF1 inh -83
Cc1ccc(S(=O)(=O)N(C)c2ccccc2C(=O)NC2CCCC2)cc1	HSF1 inh -72
O=C(NC(=S)NCCC1=CCCCC1)c1ccco1	HSF-1 act 62.0
CCOc1ccc2noc3c2c1C(=O)c1ccccc1-3	none
COc1ccc(/C=C/C(=O)NCCCc2ccccc2)cc1	HSF-1 act 61.9
Cc1cccc(COc2ccccc2C(=O)OCC(=O)N(C)c2c(N)n(Cc3ccccc3)c(=O)[nH]c2=O)c1	none (no result: TLR4 MyD88 comp)
Cc1cc(C)c(S(=O)(=O)/N=C2\C=C(Nc3ccc(C(=O)O)cc3)C(=O)c3ccccc32)c(C)c1	HSF1 inh -87 (no result: TLR4 MyD88 comp)
CCc1ccc(S(=O)(=O)/N=C2\C=C(Nc3cccc(C(=O)O)c3)C(=O)c3ccccc32)cc1	none (no result: TLR4 MyD88 comp)
Cc1ccc(NC(=O)n2ncc3c(C)cccc32)cc1F	HSF-1 act 61 (no result: TLR4 MyD88 comp)
COc1ccc(NC(=O)c2cncn2-c2ccccc2)cc1	none (no result: TLR4 MyD88 comp)
Cc1nc2ccc(NC(=O)N3CCSCC3)cc2s1	HSF1 inh -60
C[C@H](CO)N1C[C@H](C)[C@@H](CN(C)CC2CCCCC2)Oc2ccc(NC(=O)Cn3cnnn3)cc2C1=O	none (no result: TLR4 MyD88 comp, HSF1 inh, HSF-1 act)
COC(=O)[C@H](CCSC)NC(=O)Nc1cccc(C)c1C	HSF-1 act 96 (no result: TLR4 MyD88 comp)
N#CCCCC1(CCCC#N)OCCO1	none (no result: TLR4 MyD88 comp, HSF1 inh, HSF-1 act)
CCOc1c2ccc(C(=O)NCc3ccccc3OC)cc2nn1CC	HSF1 inh -66.5
Cc1ccc(CN2C3CCCC2CC(NC(=O)c2ccc(F)cc2)C3)cc1 (stereo not drawn)	none (no result: TLR4 MyD88 comp)
O=C(/C=C/c1ccccc1Cl)NCc1ccccc1	none
CC(C)(C)OC(=O)NCc1ccc(CNC(=O)c2nc[nH]c2C(=O)N2CCN(c3ccccc3)CC2)cc1	none (no result: TLR4 MyD88 comp, HSF1 inh, HSF-1 act)
Cc1noc(C)c1S(=O)(=O)N(C)C[C@@H]1OCc2cnnn2CCCC(=O)N([C@H](C)CO)C[C@@H]1C	none (no result: TLR4 MyD88 comp, HSF1 inh, HSF-1 act)
CN=C(C[N+](=O)[O-])NCCSCc1ccc(CN(C)C)o1	none (no result: TLR4 MyD88 comp, HSF1 inh, HSF-1 act)
Cc1nc([N+](=O)[O-])c(Br)n1CC(=O)c1ccc(Br)cc1	HSF-1 act 123
O=C(O)C1CCN(C(=O)c2ccc3c(c2)OCO3)CC1	none (no result: TLR4 MyD88 comp)
COc1ccc(CN2C(=O)c3ccccc3C2c2nnnn2C(C)C)cc1 (stereo not drawn)	none (no result: TLR4 MyD88 comp, TLR9-MyD88 block, HSF1 inh, HSF-1 act)
COc1ccc(N2CCN(C(=O)CN3C(=O)NC4(CCCCCC4)C3=O)CC2)cc1	none (no result: TLR4 MyD88 comp, HSF1 inh, HSF-1 act)
CCOC(=O)C(=Cc1ccc(F)cc1)C(=O)OCC	HSF-1 act 125.9 (no result: NOD2-RIPK2 inh, TLR9-MyD88 block)
CC(C)Oc1ccc(C(=O)O)cc1	HSF1 inh -89 (no result: TLR4 MyD88 comp)
CCNC(=S)N/N=C/c1ccc(-c2ccccc2)o1	HSF-1 act 81
COc1ccc(NCC(=O)Nc2c(C)cccc2C)cc1S(=O)(=O)N1CCOCC1	none (no result: TLR4 MyD88 comp, HSF1 inh, HSF-1 act)
Cc1c2cnccc2c(C)c2c1oc1ccccc12	none (no result: TLR4 MyD88 comp)
O=S(=O)(c1ccc2c(c1)OCCO2)N1CCCN(S(=O)(=O)c2c(F)cccc2F)CC1	none (no result: TLR4 MyD88 comp, HSF1 inh, HSF-1 act)
O=C(Cc1ccccc1)Nc1cccc(N2C(=O)C=CC2=O)c1	HSF1 inh -62.1
CCOc1ccccc1NC(=O)COC(=O)C1COc2ccccc2O1 (stereo not drawn)	none (no result: TLR4 MyD88 comp, HSF1 inh, HSF-1 act)
CN(C)S(=O)(=O)c1cccc(NC(=O)C2CCN(S(=O)(=O)c3cccs3)CC2)c1	none (no result: TLR4 MyD88 comp, HSF1 inh, HSF-1 act)

Bioassay records from PubChem BioAssay.
